The campaign covered roughly 52,000 compounds. About 4,300 (8.3%) were called active. Only a selection was taken, and actives are over-represented in it overall. Values without a mark were called inactive. No stated cut-off is given here; in the data, active means survival mostly below about 52% (no sharp cut-off); inactive means mostly above about 56%.

This passage reports survival results from PubChem BioAssay AID463173 (ICCB-Longwood Screening Facility, Harvard Medical School, 2010).

The assay deals with DeltatarO mutant. In words: growth inhibition of S. aureus wild type versus tarO mutant, primary screen, teichoic acid synthesis inhibitors, RN4220, OD600 (AID 463173). To be noted: OD600, 18 h, stronger effect = lower value, screened at 18.75 µg/mL (by protocol).
Consider `COc1cc(NC(=O)C(CCS(C)(=O)=O)N2Cc3ccccc3C2=O)cc(OC)c1OC` (configuration not stated), for which the survival was 55%. Then `Cc1ccc(NC(=O)CN2C(=O)COc3ccc(S(=O)(=O)N4CCCCCC4)cc32)cc1Cl`, with 67%; and `CCc1ccc(C(=O)c2cn(CC(=O)Nc3cccc(OC)c3)c3cc4c(cc3c2=O)OCO4)cc1`, with 72%; and `COc1cc(Br)c(/C=C(\C#N)c2nc3ccccc3[nH]2)cc1OC`, with 110%. As to `COc1ccccc1OCCn1c(NC(=O)c2ccccc2Cl)nc2ccccc21`, the survival is -3% (active). Take `C=Cc1ccc(Cn2nc(-c3ccc(C)cc3)ccc2=O)cc1`: the survival was 35% (active). Then `CCSc1ncc(Cl)c(C(=O)Nc2ccc(S(=O)(=O)N3CCCCC3)cc2)n1`, with 87%; and `NC(CC(=O)OC1CCCCC1)C(=O)OC1CCCCC1` (configuration not stated), with 89%; and `CCc1nn(CC(=O)NCCCc2ccccc2)c(=O)c2cc3ccccc3n12`, with 90%.

Turning to `CCc1ccccc1NC(=O)CCn1cccn1`, the survival is 135%. As for `Cc1ccc(-c2cc(N)n(Cc3cccc(Cl)c3)n2)cc1`, the survival was 55% (active). Then `CC1CCCCN1CCCNC(=O)c1[nH]c2ccccc2c1Sc1ccc(Cl)cc1` (configuration not stated), with 1% (active); and `CCOC(=O)c1sc2ccccc2c1S(=O)(=O)Nc1ccc(OC)c(Cl)c1`, with 89%; and `COc1ccc(NC(=O)CSc2oc(-c3ccc(C)cc3)nc2S(=O)(=O)c2ccc(C)cc2)c(OC)c1`, with 60%.

As to `c1ccc(Nc2c(-c3c[nH]c4ccccc34)nc3ccccn23)cc1`, the survival was 54% (active). In the case of `Cc1cc(C)cc(NC(=O)c2cc3c(=O)n(Cc4ccco4)ccc3nc2C)c1`, the survival was 73%. As for `CCCCCS(=O)(=O)c1oc(-c2cccs2)nc1S(=O)(=O)c1ccc(C)cc1`, the survival is 3% (active). With `Cc1nnc(NC(=O)C(C)N2CCCC2)s1` (configuration not stated), the survival was 97%.

As for `Cn1c(=O)oc2cc(S(=O)(=O)N3CCCC(C(=O)NCc4ccc(F)cc4)C3)ccc21` (configuration not stated), the survival was 131%.

On to `Cc1ccc(NC(=O)c2oc3ccccc3c2NC(=O)c2cc3ccccc3o2)cc1`, for which the survival was 94%. In the case of `O=C(Nc1cccc(Cl)c1)c1cc(S(=O)(=O)N2CCCc3ccccc32)ccc1F`, the survival is 108%. On to `Cc1cc(Nc2cccc(Cl)c2)nc2ccc(NC(=O)Cc3ccc(Cl)cc3)cc12`, for which the survival is 105%.

On to `Cc1ccc(-n2ncc(C(=O)NCc3ccco3)c2C2CCN(C(=O)OC(C)(C)C)CC2)cc1`, for which the survival was 94%. Then `CC(=O)c1cccc(-n2c(CCC(=O)O)ccc2-c2ccccc2)c1`, with 74%. With `CC(C)CNC(=O)c1cccc(Cl)c1`, the survival is 82%. `O=C(CSc1nccn1-c1ccc(F)cc1)Nc1ccc(OC(F)(F)F)cc1`: the survival is 78%. For `COCc1[nH]nc2c1C(c1ccc(F)c(F)c1)C(C#N)=C(N)O2` (configuration not stated), the survival was 74%.

On to `CC(NC(=O)c1ccc(Cn2c(=O)c3cccn3c3cccnc32)cc1)c1ccccc1` (configuration not stated), for which the survival was 101%. For `CCCCNC(=O)CSc1c2c(nc3ccc(Cl)cc13)CCCC2`, the survival is 38% (active). On to `COc1ccc(CNC(=O)CCc2c(C)c3cc4c(C)c(C)oc4cc3oc2=O)cc1OC`, for which the survival is 104%.

In the case of `Cc1ccccc1NC(=O)c1c(NC(=O)c2ccccc2)sc2c1CCC2`, the survival is 126%. Then `COCCCNC(=O)c1ccc(-n2c(-c3ccccc3)cc3c2CCCC3)cc1`, with 70%; and `O=C(NC1CCCC1)C(c1ccncc1)N(CCCN1CCOCC1)C(=O)c1ccc(-c2ccccc2)[nH]1` (configuration not stated), with 76%. On to `Cc1nc2c(C(=O)N(C)Cc3ccccc3)c[nH]n2c(=O)c1Cc1ccc(Cl)cc1`, for which the survival is 88%. Under `Cc1ccc2c(c1)C(=O)C(=O)N2Cc1ccc(OCCC(C)C)cc1` stands 93%.

As for `O=C(COc1ccccc1)Nc1nnc(S(=O)(=O)Nc2ccccc2)s1`, the survival was 79%.

On to `Cc1cccc(NC(=O)CSc2nc3c([nH]c4ccccc43)c(=O)n2C)c1C`, for which the survival was 80%. In the case of `CCOc1ccc(NC(=O)Cn2c3ncccc3c(=O)n2-c2ccc(CC)cc2)cc1`, the survival was 85%.

Consider `Cc1nn(S(=O)(=O)c2ccc(F)cc2)c(C)c1S(=O)(=O)N1CCC(C)CC1`, for which the survival was -1% (active). With `COc1ccc(C2C=C(c3ccc(Br)cc3)Nc3nnnn32)c(OC)c1` (configuration not stated), the survival is 84%.

For `CCc1ccc(CNC(=O)C2CCN(C(=O)N3CC(CC)Oc4ccc(C)cc43)CC2)cc1` (configuration not stated), the survival is 55%. Regarding `Cc1ccc(NC(=O)CSc2nc3nccnc3c(=O)n2CCc2c[nH]c3ccccc23)cc1C`, the survival is 37% (active). For the compound `COC(=O)c1ccc(NC(=O)CN(CCc2ccccc2)S(=O)(=O)c2ccc(OC)cc2)cc1`, the survival is 69%.

As to `CCSc1nnc(NC(=O)c2cc(=O)c3cc(C)c(C)cc3o2)s1`, the survival was 44% (active). On to `Cc1ccc(C)c(NC(=O)C2CCCN2S(=O)(=O)c2ccc3c(c2)n(C)c(=O)c(=O)n3C)c1` (configuration not stated), for which the survival is 38% (active).

As to `CC(C)(C)c1ccc(C(=O)N2CCN(CCc3ccccn3)CC2)cc1`, the survival is 45%.

In the case of `COc1ccc(NC(=O)c2ccc(COc3ccccc3OC)o2)cc1OC`, the survival was 61%. Under `COc1ccc(CC(=O)Nc2sc3c(c2C(=O)Nc2cccc(Cl)c2)CCCCC3)cc1` stands 59%. As to `Cc1cc(OC(C)C(=O)N2CCN(CCc3ccccn3)CC2)ccc1Cl` (configuration not stated), the survival is 68%. Regarding `CCn1c(C(=O)NCc2ccc(C)cc2)cc2sc(Cl)cc21`, the survival is 92%.

In the case of `C=CCNC1CCS(=O)(=O)C1` (configuration not stated), the survival was 98%. Under `Cc1ccc2ncc(C(=O)N3CCN(c4ccccc4F)CC3)c(=O)n2c1` stands 102%. Then `Cc1ccc(C(=O)N2CC(=O)Nc3ccc(Br)cc3C2c2ccc(F)cc2)cc1C` (configuration not stated), with 66%; and `O=C(NCc1nc(-c2ccccc2)no1)c1ccco1`, with 68%; and `CCOc1ccc2oc(=O)cc(CN3CCN(c4ccc(OC)cc4)CC3)c2c1`, with 73%.

Regarding `COc1ccc(-c2nnc(Nc3ccc(OC)c(C(N)=O)c3)c3ccccc23)cc1`, the survival is 41% (active). For the compound `COc1ccccc1N(CC(=O)N1CCC(C)CC1)S(=O)(=O)c1ccc(C)cc1`, the survival was 134%. Under `Cc1ccc(NC(=O)CN2CCCN(Cc3ccccc3Cl)S2(=O)=O)c(C)c1` stands 17% (active); under `CCCCC(=O)Nc1nnc(S(=O)(=O)N(CC)c2cc(C)cc(C)c2)s1`, 66%; under `CCn1cc(C(=O)N2CCN(c3ccc(OC)cc3)CC2)c(=O)c2cc(S(=O)(=O)N(C)C3CCCCC3)ccc21`, 122%. As for `COc1ccc(C(=O)Nc2nc(-c3ccc(Br)cc3)ns2)cc1`, the survival was 58% (active). Then `CCCCNC(=O)C1CCC(Cn2c(=O)c3sccc3n(Cc3ccccc3)c2=O)CC1` (configuration not stated), with 71%; and `CCOc1ccc(-n2c(SCC(=O)Nc3cc(C)ccc3C)nc3c([nH]c4ccccc43)c2=O)cc1`, with 75%; and `CCOC(=O)C1CCN(C(=O)c2ccccc2N(C)S(C)(=O)=O)CC1`, with 107%. Under `Cc1c(C(=O)N2CCOCC2)oc2c1-c1nn(CC(=O)NCc3ccccc3)cc1CC2` stands 79%; under `COc1ccc(CN2CCN(c3ncnc4sc5c(c34)CC(C)CC5)CC2)cc1F` (configuration not stated), 83%; under `COc1nc(Nc2ccc(C)cc2)nc(NC2CCCC2)n1`, 81%. Regarding `CCC(CO)Nc1ncnc2c1cnn2-c1ccc(C)cc1` (configuration not stated), the survival was -5% (active). For the compound `COc1ccccc1C(=O)Nc1cccc(C(=O)OCc2cc(=O)n3ccsc3n2)c1`, the survival was -4% (active). Consider `CCOc1ccccc1NC(=O)c1cc2c(Cl)nc3ccccc3c2s1`, for which the survival is 41% (active). Then `Cc1ccc(C)c2nc(SCC(=O)OC(C)C)c(C#N)cc12`, with 92%. On to `CC(C)c1ccc(C2=CC(c3cccc(Cl)c3)n3ncnc3N2)cc1` (configuration not stated), for which the survival is -1% (active). Under `Cc1cc(Nc2cccc(Cl)c2)nc2ccc(NC(=O)c3cccnc3)cc12` stands 91%; under `Clc1cccc(CNCCCSc2nnnn2-c2ccccc2)c1`, 68%. For `Cc1c(C(=O)Nc2cccc(Cl)c2)oc2ccc(S(=O)(=O)N(C)C3CCCCC3)cc12`, the survival was 71%. Turning to `Cc1cc(C)n(-c2nc3ccccc3nc2Nc2ccc(N(C)C)cc2)n1`, the survival is -2% (active). Under `COc1ccc2c(c1)CCc1c(C(=O)Nc3c(C)nn(Cc4c(Cl)cccc4Cl)c3C)noc1-2` stands 114%; under `CC(C)CNS(=O)(=O)c1ccc(N2CCCCS2(=O)=O)cc1`, 82%. Consider `Cc1nc2ccc(S(=O)(=O)CCC(=O)Nc3ccc(Cl)cc3)cc2s1`, for which the survival was 44%. As for `Cc1ccc(C)n1-c1nnc(N2CCC(C(=O)Nc3ccccc3Br)CC2)s1`, the survival is 91%.

In the case of `Cc1ccccc1NC(=O)CSc1nc(-c2cccs2)nc2cc(=O)[nH]n12`, the survival is 93%. For the compound `CCOC(=O)c1c(Nc2ccc(O)cc2)nnc(-c2ccccc2)c1-c1ccccc1`, the survival is 95%. Regarding `CCOC(=O)c1noc2ncn(Cc3cccc(C#N)c3)c(=O)c12`, the survival is 130%.

As for `CCSc1ncc(Cl)c(C(=O)N(Cc2ccccc2)c2ccc(OC)cc2)n1`, the survival is 100%. Regarding `C=CCN(CC=C)C(=O)COc1ccc(Cl)cc1Cl`, the survival is 73%.

`COc1ccc(CNC(=O)c2cnc(N3CCOCC3)c3ccccc23)cc1`: the survival is 70%.

As for `CC(C)Oc1ccc(CNC(=O)CCCn2c(=O)c3cccn3c3cccnc32)cc1`, the survival was 111%.

Take `Cn1c(=O)n(C)c2cc(NS(=O)(=O)c3ccc(C(C)(C)C)cc3)c(NCc3ccccc3)cc21`: the survival was 43% (active). Under `CCc1ccc2[nH]cc(S(=O)(=O)c3ccc(C(C)C)cc3)c(=O)c2c1` stands 62%. With `CCCCCCOc1ccc(-c2nc3ccc(Br)cc3c(=O)o2)cc1`, the survival is 83%. Turning to `O=C(NCc1ccccc1)c1ccc2nc(CCc3ccccc3)oc2c1`, the survival is 0% (active). Then `Cc1ccccc1Nc1sc(C(=O)c2ccc(F)cc2)c(N)c1C(=O)NCCc1ccccc1`, with 81%.

As for `O=C(CSc1nnc(-c2ccccc2)o1)c1cccc([N+](=O)[O-])c1`, the survival was 135%. For the compound `COC(=O)N1N=C(c2ccccc2)CC1(O)C(F)(F)F` (configuration not stated), the survival was 85%.

For the compound `CCN1C(=O)C(O)(C(C)C(=O)c2ccccc2)c2ccccc21` (configuration not stated), the survival is 57%. Take `COc1ccc(NS(=O)(=O)c2ccc3[nH]c4c(c3c2)CCCCCC4)cc1`: the survival is -2% (active). Regarding `CC(C)(C)C(=O)NC1CC(=O)N(c2ccc3c(c2)OCCO3)C1` (configuration not stated), the survival is 125%.
